The text below walks through data of PubChem BioAssay (EPA / NIEHS).

For orientation: AC50 means the concentration at which the activity in the assay is half-maximal.

SMILES strings stand for the structures. The source made the active and inactive calls. How the source made its calls: active means hit-call score of the fitted dose curve at least 0.9, where 1 is the maximum; inactive means score below 0.9.

Assay [1] is described as follows: ATG_M_32_CIS: Attagene CIS-FACTORIAL HepG2 Assay for M32 Transcription Factor (Internal Marker) (AID 2282949).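 Further: background control marker of the multiplexed CIS panel rather than a real target.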 Particulars: HepG2 Attagene cis-factorial M32 reporter, mRNA; actives raise or lower the signal. The essentials:
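Following 24 h chemical exposure of HepG2 cells transiently expressing cis-promoter reporter constructs, reporter transcript levels were determined by RT-PCR with fluorescent labelling and capillary electrophoresis, then fitted bidirectionally against DMSO.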

Assay [2] in a line: ATG_M_06_CIS: Attagene CIS-FACTORIAL HepG2 Assay for M06 Transcription Factor (Internal Marker) (AID 2282950). The note with it: HepG2 Attagene CIS-FACTORIAL M06 internal marker reporter; actives raise or lower the signal. The essentials:
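Internal background marker within multiplexed cis-reporter HepG2 system. Cells transiently transfected, dosed 24 h; reporter mRNA measured by RT-PCR, HpaI digestion and capillary electrophoresis. Bidirectional fit relative to DMSO.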

The target of assay [3] is Hypoxia-inducible factor 1-alpha (Homo sapiens) (UniProt Q16665). Description: ATG_HIF1a_CIS: Attagene CIS-FACTORIAL HepG2 Assay for human Hypoxia Inducible Factor 1 (HIF1A) (AID 2282951). Particulars: HepG2 Attagene cis-factorial HIF1a reporter transcription; actives raise or lower the signal. The method in brief: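 Measures endogenous transcription-factor activity through cis-regulated reporter mRNA in HepG2. Cells dosed 24 h; transcripts quantified by RT-PCR with 6-FAM-labelled products separated by capillary electrophoresis; DMSO serves as negative control.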
Hypoxia-inducible factor 1-alpha (Homo sapiens), sequence (Q16665 whole entry, looked up): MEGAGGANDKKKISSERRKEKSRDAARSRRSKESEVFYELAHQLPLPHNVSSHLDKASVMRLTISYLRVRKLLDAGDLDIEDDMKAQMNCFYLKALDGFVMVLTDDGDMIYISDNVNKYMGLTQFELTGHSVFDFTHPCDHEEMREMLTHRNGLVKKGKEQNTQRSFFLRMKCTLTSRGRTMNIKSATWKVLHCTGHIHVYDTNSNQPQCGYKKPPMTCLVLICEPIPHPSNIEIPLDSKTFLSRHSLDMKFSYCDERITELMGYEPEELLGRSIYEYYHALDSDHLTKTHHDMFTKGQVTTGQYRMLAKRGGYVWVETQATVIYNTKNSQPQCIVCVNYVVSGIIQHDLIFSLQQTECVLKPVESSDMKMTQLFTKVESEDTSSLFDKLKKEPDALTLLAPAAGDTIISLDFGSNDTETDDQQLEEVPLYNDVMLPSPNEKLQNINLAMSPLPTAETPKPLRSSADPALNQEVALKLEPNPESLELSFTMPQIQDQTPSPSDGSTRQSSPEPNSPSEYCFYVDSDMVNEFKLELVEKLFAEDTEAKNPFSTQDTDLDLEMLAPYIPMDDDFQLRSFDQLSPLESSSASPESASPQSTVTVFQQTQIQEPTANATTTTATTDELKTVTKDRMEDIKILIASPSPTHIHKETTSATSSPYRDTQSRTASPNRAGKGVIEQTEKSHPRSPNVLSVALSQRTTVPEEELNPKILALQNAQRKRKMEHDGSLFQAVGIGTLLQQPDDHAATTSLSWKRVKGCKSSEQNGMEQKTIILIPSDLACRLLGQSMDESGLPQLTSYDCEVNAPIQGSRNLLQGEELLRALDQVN

For assay [4], the target named is Hepatocyte nuclear factor 6 (Homo sapiens) (UniProt Q9UBC0). The assay is described as follows: ATG_HNF6_CIS: Attagene CIS-FACTORIAL HepG2 Assay for human Hepatocyte Nuclear Factor 6 (HNF6) (AID 2282952). Particulars: HepG2 Attagene cis-factorial HNF6 reporter transcription; actives raise or lower the signal. The method in brief: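 HepG2, transient MRTU transfection (cis promoters); 24 h chemical exposure; total RNA → oligo(dT) RT → PCR → 6-FAM labelling → HpaI cut → CE; bidirectional fit vs DMSO.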
Hepatocyte nuclear factor 6 (Homo sapiens), sequence (Q9UBC0 whole entry, looked up): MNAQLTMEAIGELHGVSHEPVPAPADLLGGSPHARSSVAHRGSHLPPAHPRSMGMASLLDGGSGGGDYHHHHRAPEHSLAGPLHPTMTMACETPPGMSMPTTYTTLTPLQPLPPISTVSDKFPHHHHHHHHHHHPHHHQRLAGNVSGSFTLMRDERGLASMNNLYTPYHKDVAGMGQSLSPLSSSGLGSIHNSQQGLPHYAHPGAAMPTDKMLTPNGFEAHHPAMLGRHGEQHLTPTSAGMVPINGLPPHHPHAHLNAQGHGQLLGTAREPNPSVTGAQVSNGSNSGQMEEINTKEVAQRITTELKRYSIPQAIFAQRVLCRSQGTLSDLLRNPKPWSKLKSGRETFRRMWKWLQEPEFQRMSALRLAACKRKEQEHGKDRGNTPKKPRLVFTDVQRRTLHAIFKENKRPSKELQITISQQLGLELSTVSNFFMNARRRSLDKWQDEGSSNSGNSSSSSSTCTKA

Assay [5] has as its target Heat shock factor protein 1 (Homo sapiens) (UniProt Q00613). The assay is described as follows: ATG_HSE_CIS: Attagene CIS-FACTORIAL HepG2 Assay for human Heat Shock Transcription Factor 1 (HSE) (AID 2282953). The note with it: HepG2 HSE cis-reporter, Attagene RNA transcription; actives raise or lower the signal. The essentials: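 HepG2 cells transfected with cis-promoter reporter units sensing endogenous transcription factor activity; reporter mRNA quantified 24 h post-dose by RT-PCR and capillary electrophoresis of 6-FAM-labelled products. Bidirectional fitting against DMSO.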

A short description of assay [6]: ATG_MRE_CIS: Attagene CIS-FACTORIAL HepG2 Assay for human Metal Responsive Element (MRE) (AID 2282954). Particulars: HepG2 MRE cis-reporter transcription, Attagene multiplex; actives raise or lower the signal. The essentials: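 HepG2 cells transiently transfected with multiple cis-element reporter units measure endogenous MTF1-driven transcription. After 24 h compound exposure, reporter mRNA is quantified by RT-PCR with 6-FAM labelling, HpaI digestion and capillary electrophoresis; bidirectional fits versus DMSO.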

Assay [7] can be described thus: ATG_PBREM_CIS: Attagene CIS-FACTORIAL HepG2 Assay for human Phenobarbital-responsive Enhancer Module (PBREM) (AID 2282955). Particulars: HepG2 PBREM cis-reporter, Attagene multiplexed transcription; actives raise or lower the signal. The method in brief:
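Fluorescence of labelled reporter cDNA fragments, resolved by capillary electrophoresis, gives mRNA induction in transfected HepG2 cells treated for 24 h; DMSO serves as negative control and baseline.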

The target in assay [8] is Paired box protein Pax-6 (Homo sapiens) (UniProt P26367). The assay is described as follows: ATG_Pax6_CIS: Attagene CIS-FACTORIAL HepG2 Assay for human Paired Box 6 (PAX6) (AID 2282956). The note with it: HepG2 CIS-FACTORIAL PAX6 reporter transcription, RNA readout; actives raise or lower the signal. The method in brief:
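After twenty-four hours of chemical exposure, transfected HepG2 cells are harvested for RNA. Cis-promoter reporter transcripts are amplified, fluorescently labelled and sized by capillary electrophoresis, with gain and loss of signal scored against DMSO.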

Assay [9] is described as follows: ATG_PXRE_CIS: Attagene CIS-FACTORIAL HepG2 Assay for human Pregnane X Receptor Element (PXRE) (AID 2282957). Particulars: HepG2 Attagene CIS-FACTORIAL PXRE reporter, mRNA; actives raise or lower the signal. The method in brief: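 Transfect HepG2 with MRTUs (cis promoter elements); dose chemical, incubate 24 h; isolate RNA, RT with oligo(dT), PCR, 6-FAM label, HpaI cut, CE. Gain/loss fit vs DMSO.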

Assay [10] is described as follows: ATG_PPRE_CIS: Attagene CIS-FACTORIAL HepG2 Assay for human Peroxisome Proliferator-activated Response Element (PPRE) (AID 2282958). Particulars: HepG2 PPRE cis-element reporter, Attagene transcription factor profiling; actives raise or lower the signal. The method in brief: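 Cells are first transfected transiently with the multiplexed reporter library, then dosed for 24 h. Total RNA is reverse-transcribed, amplified, fluorescently end-labeled and HpaI-cut before capillary electrophoresis; activity is fitted bidirectionally against DMSO controls.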

A short description of assay [11]: ATG_RORE_CIS: Attagene CIS-FACTORIAL HepG2 Assay for human RAR-related Orphan Receptor Element (RORE) (AID 2282959). The note with it: HepG2 Attagene cis-factorial RORE reporter, mRNA; actives raise or lower the signal. The essentials: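 Cells were HepG2 carrying transfected cis-regulated reporter constructs, dosed for 24 hours. Total RNA was reverse-transcribed and reporter cDNA amplified, fluorescently labeled and sized by capillary electrophoresis. Activity was fitted bidirectionally relative to DMSO.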

Assay [12] can be described thus: ATG_Sox_CIS: Attagene CIS-FACTORIAL HepG2 Assay for human SRY-box transcription factor (SOX) (AID 2282960). The note with it: HepG2 Attagene cis-factorial SOX reporter, mRNA; actives raise or lower the signal. The method in brief: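 Transient MRTU transfection of HepG2; 24 h compound incubation; TriZol RNA, oligo(dT) RT, PCR, 6-FAM primer extension, HpaI cut, CE. Bidirectional fit, DMSO = baseline.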

In assay [13] the target is Transcription factor Sp1 (Homo sapiens) (UniProt P08047). Description: ATG_Sp1_CIS: Attagene CIS-FACTORIAL HepG2 Assay for human Specificity Protein 1 (Sp1) (AID 2282961). The note with it: HepG2 Sp1 cis-reporter transcription, actives raise or lower the signal. The essentials: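 Endogenous Sp1 activity was gauged in human liver HepG2 cells bearing transfected reporter units under a cis-regulating promoter. After 24 h dosing, reporter mRNA was quantified by RT-PCR with capillary electrophoresis, and activity fitted bidirectionally versus DMSO.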
Transcription factor Sp1 (Homo sapiens), sequence (P08047 whole entry, looked up): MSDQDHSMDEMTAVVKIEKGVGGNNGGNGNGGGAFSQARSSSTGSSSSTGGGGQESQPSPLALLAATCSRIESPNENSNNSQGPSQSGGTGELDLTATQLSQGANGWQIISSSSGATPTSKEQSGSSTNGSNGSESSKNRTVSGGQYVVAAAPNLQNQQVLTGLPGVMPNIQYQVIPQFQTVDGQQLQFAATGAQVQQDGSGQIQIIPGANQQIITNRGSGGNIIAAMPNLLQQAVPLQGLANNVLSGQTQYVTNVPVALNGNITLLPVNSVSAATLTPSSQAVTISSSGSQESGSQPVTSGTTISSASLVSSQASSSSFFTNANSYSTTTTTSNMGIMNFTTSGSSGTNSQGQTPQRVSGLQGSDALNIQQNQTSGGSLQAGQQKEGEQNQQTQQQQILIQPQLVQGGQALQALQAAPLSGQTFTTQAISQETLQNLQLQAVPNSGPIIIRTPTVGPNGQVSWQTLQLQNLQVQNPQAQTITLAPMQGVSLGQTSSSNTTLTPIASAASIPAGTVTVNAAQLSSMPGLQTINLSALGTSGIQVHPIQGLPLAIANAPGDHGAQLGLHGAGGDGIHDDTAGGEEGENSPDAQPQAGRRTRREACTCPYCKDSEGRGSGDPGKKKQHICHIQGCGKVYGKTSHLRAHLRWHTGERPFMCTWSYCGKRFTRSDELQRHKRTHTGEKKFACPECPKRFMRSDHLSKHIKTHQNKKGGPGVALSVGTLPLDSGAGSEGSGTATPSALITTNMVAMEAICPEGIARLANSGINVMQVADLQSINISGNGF

Assay [14] is described as follows: ATG_SREBP_CIS: Attagene CIS-FACTORIAL HepG2 Assay for human Sterol Regulatory Element Binding (SREBP) (AID 2282962). Particulars: HepG2 Attagene cis-factorial SREBP reporter, mRNA; actives raise or lower the signal. The method in brief: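 Twenty-four hours after chemical dosing of transfected HepG2 cultures, reporter RNA was converted to cDNA, amplified, end-labelled with 6-FAM and resolved by capillary electrophoresis. Responses were fitted relative to DMSO.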

Assay [15] has as its target Signal transducer and activator of transcription 3 (Homo sapiens) (UniProt P40763). Description: ATG_STAT3_CIS: Attagene CIS-FACTORIAL HepG2 Assay for human Signal Transducer and Activator of Transcription 3 (STAT3) (AID 2282963). Particulars: HepG2, Attagene cis-factorial STAT3 reporter transcription; actives raise or lower the signal. The essentials: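 HepG2 cells transiently transfected with cis-element-driven multiple reporter transcription units; after 24 h chemical exposure, reporter mRNA measured by RT-PCR, 6-FAM primer-extension labelling, HpaI digestion and capillary electrophoresis. Bidirectional fitting versus DMSO baseline.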

Assay [16] in a line: ATG_TA_CIS: Attagene CIS-FACTORIAL HepG2 Assay for human TA Basal Promoter (AID 2282964). Particulars: HepG2 Attagene CIS-factorial TA basal promoter reporter; actives raise or lower the signal. The method in brief: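 HepG2 cells transiently transfected with multiple reporter units under cis promoter elements, reporting endogenous transcription factor activity; this endpoint tracks the TA basal promoter as background control. Reporter mRNA after 24 h dosing measured by RT-PCR/capillary electrophoresis; bidirectional fits versus DMSO.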

Assay [17] is described as follows: ATG_TCF_b_cat_CIS: Attagene CIS-FACTORIAL HepG2 Assay for human T-Cell-Factor with beta-catenin (TCF/b-cat) (AID 2282965). Particulars: HepG2 TCF/beta-catenin cis-reporter transcription, actives raise or lower the signal. The method in brief:
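Using capillary electrophoresis as the read-out, labelled reporter cDNA fragments from transiently transfected HepG2 were sized and quantified. Exposure lasted 24 hours; activity in either direction was referenced to DMSO.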

Assay [18] is described as follows: ATG_TAL_CIS: Attagene CIS-FACTORIAL HepG2 Assay for human TAL Basal Promoter (AID 2282966).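 Further: background control endpoint measuring basal TAL promoter reporter mRNA not a specific factor.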 The note with it: HepG2 Attagene cis-factorial TAL promoter reporter; actives raise or lower the signal. The method in brief: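 Fluorescence of labelled reporter cDNA fragments, resolved by capillary electrophoresis, gave the readout. Human HepG2 liver cells carried transiently transfected cis-element reporter units and were treated for 24 hours; activity was fitted bidirectionally against DMSO.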

The nature of assay [19]: ATG_TGFb_CIS: Attagene CIS-FACTORIAL HepG2 Assay for human Transforming Growth Factor (TGF) (AID 2282967). The note with it: HepG2 Attagene CIS TGFb reporter, mRNA transcription; actives raise or lower the signal. The essentials:
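HepG2 cells transiently transfected with cis-promoter-driven multiple reporter units measure endogenous TF activity; reporter mRNA quantified at 24 h by RT-PCR, FAM labeling, HpaI digestion and capillary electrophoresis. Bidirectional fit vs DMSO.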

The nature of assay [20]: ATG_VDRE_CIS: Attagene CIS-FACTORIAL HepG2 Assay for human Vitamin D Receptor Element (VDRE) (AID 2282968). Particulars: HepG2 VDRE cis-reporter transcription, actives raise or lower the signal. The method in brief:
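HepG2 cells transiently transfected with cis-element reporter units, dosed 24 h; reporter mRNA measured by RT-PCR, 6-FAM labeling, HpaI digestion and capillary electrophoresis. Activity fitted bidirectionally against DMSO baseline.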

Signal transducer and activator of transcription 3 (Homo sapiens), sequence (P40763 whole entry, looked up): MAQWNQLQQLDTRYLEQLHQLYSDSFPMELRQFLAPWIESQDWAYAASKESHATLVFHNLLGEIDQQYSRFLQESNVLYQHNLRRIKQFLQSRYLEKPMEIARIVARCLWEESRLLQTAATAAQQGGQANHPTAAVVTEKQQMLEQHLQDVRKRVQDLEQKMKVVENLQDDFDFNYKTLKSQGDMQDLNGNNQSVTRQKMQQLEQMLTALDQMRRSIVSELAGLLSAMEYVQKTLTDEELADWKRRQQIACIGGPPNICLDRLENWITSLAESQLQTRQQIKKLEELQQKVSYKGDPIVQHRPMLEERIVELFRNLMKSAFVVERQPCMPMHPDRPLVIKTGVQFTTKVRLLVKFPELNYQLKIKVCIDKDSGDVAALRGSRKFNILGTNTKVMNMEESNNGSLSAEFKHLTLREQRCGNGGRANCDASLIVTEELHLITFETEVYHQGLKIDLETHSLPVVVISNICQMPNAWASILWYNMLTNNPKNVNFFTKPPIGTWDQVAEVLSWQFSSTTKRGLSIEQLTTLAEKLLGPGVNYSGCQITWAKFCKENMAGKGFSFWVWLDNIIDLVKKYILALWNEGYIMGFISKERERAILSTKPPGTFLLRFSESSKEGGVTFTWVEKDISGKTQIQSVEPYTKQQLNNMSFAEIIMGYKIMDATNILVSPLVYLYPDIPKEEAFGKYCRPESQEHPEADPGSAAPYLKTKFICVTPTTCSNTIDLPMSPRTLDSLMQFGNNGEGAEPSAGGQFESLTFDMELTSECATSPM
Heat shock factor protein 1 (Homo sapiens), sequence (Q00613 whole entry, looked up): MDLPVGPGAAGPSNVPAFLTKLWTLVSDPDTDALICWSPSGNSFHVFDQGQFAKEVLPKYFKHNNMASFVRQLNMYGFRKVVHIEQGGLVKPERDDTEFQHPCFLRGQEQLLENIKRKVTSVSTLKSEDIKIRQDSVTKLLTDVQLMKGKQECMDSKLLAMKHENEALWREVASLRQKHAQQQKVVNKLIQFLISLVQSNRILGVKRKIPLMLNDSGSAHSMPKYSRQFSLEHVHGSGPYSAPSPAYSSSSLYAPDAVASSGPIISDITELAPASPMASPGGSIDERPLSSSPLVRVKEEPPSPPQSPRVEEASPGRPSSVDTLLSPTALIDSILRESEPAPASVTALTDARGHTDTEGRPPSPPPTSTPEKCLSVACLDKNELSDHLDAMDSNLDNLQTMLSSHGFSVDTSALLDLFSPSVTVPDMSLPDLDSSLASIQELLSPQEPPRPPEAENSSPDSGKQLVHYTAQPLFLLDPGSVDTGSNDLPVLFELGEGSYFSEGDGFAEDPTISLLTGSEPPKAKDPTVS
Paired box protein Pax-6 (Homo sapiens), sequence (P26367 whole entry, looked up): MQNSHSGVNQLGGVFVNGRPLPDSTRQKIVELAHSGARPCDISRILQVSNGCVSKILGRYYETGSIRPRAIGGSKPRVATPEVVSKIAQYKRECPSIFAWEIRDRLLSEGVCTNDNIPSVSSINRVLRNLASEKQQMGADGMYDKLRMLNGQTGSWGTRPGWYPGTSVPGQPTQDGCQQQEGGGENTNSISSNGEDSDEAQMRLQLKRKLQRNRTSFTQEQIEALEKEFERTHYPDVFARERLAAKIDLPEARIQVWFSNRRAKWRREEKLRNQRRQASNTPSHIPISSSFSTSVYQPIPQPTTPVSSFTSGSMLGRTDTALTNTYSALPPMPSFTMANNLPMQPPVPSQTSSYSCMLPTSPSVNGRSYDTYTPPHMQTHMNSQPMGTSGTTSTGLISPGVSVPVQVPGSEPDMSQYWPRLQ

For the compound `Cc1ccc2ccc3ccc(C)cc3c2c1`, the compound was called inactive in assay [1], in [2], in assay [3], in assay [4], in assay [5] and in [6]. In addition, the outcome in [7], in [8], in [10], in [11], in [12] and in assay [13] was inactive. Besides, the call in assay [14], in assay [15], in assay [16], in [17], in [18] and in assay [19] was inactive. The compound was classed as inactive in assay [20]. Besides, the AC50 in assay [9] was 8.1 µM (active).

In the case of `Cc1cccc2c1ccc1ccccc12`, the result in assay [1], in assay [2], in assay [3], in [4], in [5] and in assay [6] was inactive. The outcome in [7], in assay [8], in assay [10], in assay [11], in [12] and in assay [13] was inactive. The compound was classed as inactive in [14], in assay [15], in assay [16], in assay [17], in [18] and in assay [19]. Further, the call in assay [20] was inactive. Besides, the AC50 in assay [9] was 27.4 µM (active).

Take `COc1cc(OC)nc(NC(=O)NS(=O)(=O)Nc2ccccc2C(=O)N(C)C)n1`: the result in assay [1], in assay [2], in assay [3], in assay [4], in assay [5] and in assay [6] was inactive. Further, the outcome in assay [7], in assay [8], in assay [9], in [10], in [11] and in assay [12] was inactive. The compound was classed as inactive in [13], in [14], in assay [15], in assay [16], in assay [17] and in assay [18]. Also, the compound was classed as inactive in [19] and in assay [20].

As to `CCCCCCCCC1CCC(=O)O1` (stereo not given), the result in assay [1], in assay [2], in assay [3], in assay [4], in [5] and in assay [6] was inactive. Moreover, the outcome in assay [7], in assay [8], in [9], in [10], in assay [11] and in assay [12] was inactive. In addition, the compound was classed as inactive in assay [13], in assay [14], in assay [15], in assay [16], in [17] and in assay [18]. The call in assay [19] and in [20] was inactive.

`C=CC(=C)CC/C=C(\C)CCC=C(C)C`: the result in assay [1], in assay [2], in [3], in [4], in assay [5] and in assay [6] was inactive. The outcome in [7], in [8], in assay [10], in assay [11], in assay [12] and in [13] was inactive. Moreover, the compound was called inactive in [14], in assay [15], in [16], in assay [17], in assay [18] and in assay [19]. The results for the AC50 in [9] and in [20] were 3.39 µM (active) and 6.84 µM (active), respectively.

On to `Oc1ccc(Cc2ccccc2O)cc1`, for which the outcome in assay [1], in assay [2], in [3], in assay [4], in [5] and in assay [6] was inactive. The outcome in [7], in [8], in [10], in assay [11], in assay [12] and in assay [13] was inactive. Further, the call in assay [14], in assay [15], in [16], in assay [17], in assay [18] and in [19] was inactive. Also, the AC50 was 46 µM (active) in assay [9] and 64.5 µM (active) in assay [20].
